Reference: PubChem BioAssay AID1259343 (VanderVen Lab, College of Veterinary Medicine, Cornell …, 2017)
Screen size: about 6,200 compounds; about 2,900 (47%) were called active. Rule as the data show it: active = inhibition above about 50%; inactive = the rest. So high a share suggests a set chosen from earlier hits. The list shows a part of the results.

Experiment: Mycobacterium tuberculosis growth inhibition, primary screen (AID 1259343)
Settings: inhibition: at 10 µM, hits give high values; outcome: 10 uM

Structure (SMILES)	inhibition
O=C(Nc1nc(-c2ccc(Br)cc2)cs1)c1cc(Cl)ccc1[N+](=O)[O-]	94.8% (active)
CCc1ccc(C(=O)Nc2ncc(C)s2)s1	62.1% (active)
Cc1ccc(Nc2n[nH]nc2C(=O)Nc2ccc(C)cc2Cl)cc1	83.6% (active)
C/C=C/c1cc(C(=O)Nc2nc(C)cs2)cc(OC)c1OC	57.2% (active)
Cc1cc(=O)[nH]c(-n2nc(C)cc2NC(=O)C(C)C)n1	100% (active)
CN(Cc1cccnc1)C(=O)c1cc(COc2ccc(F)c(F)c2)on1	60.5% (active)
CCc1cc2c(=O)n(CCC(C)C)c(=S)[nH]c2s1	-39.7% (inactive)
Nc1ccc(Oc2cc(N)cc(Oc3ccccc3)c2)cc1	-36.6% (inactive)
O=C1N(c2ccc3c(c2)OCO3)C(c2ccc(Cl)cc2)C1(F)F (stereo unspecified)	89.3% (active)
OC(c1ccccc1)C1CCN(c2cncc(Cl)n2)CC1 (stereo unspecified)	44.6% (inactive)
O=C1c2ccccc2S(=O)(=O)N1c1ccc(Br)cc1	-53.1% (inactive)
Cc1c2c(nc3cc4c(cc13)OCO4)CCc1ccccc1-2	76.4% (active)
O=C(Nc1ccc(-c2ccco2)cc1)C1CCCN(C(=O)CCc2cnccn2)C1 (stereo unspecified)	-19.9% (inactive)
CC(C)Oc1cccc(CN2CCN(c3ccnc(N(C)C)n3)CC2)c1	91% (active)
CCCCCc1nnc(NC(=O)Cc2ccccc2)s1	89.6% (active)
Cn1c(SC2CCCc3ccccc32)nnc1-c1ccco1 (stereo unspecified)	27.9% (inactive)
CCCCCCCSc1nnc2[nH]c(=O)cc(N)n12	inactive
O=c1c(C=NCc2ccco2)c(NCc2ccco2)nc2ccccn12	88.3% (active)
Cc1cnc(C)c(Nc2nc(C(N)Cc3ccc(C(F)(F)F)cc3)cs2)n1 (stereo unspecified)	81.1% (active)
O=S(=O)(Nc1nc2ccccc2nc1Cl)c1cccc(C(F)(F)F)c1	38.5% (inactive)
CCc1c(C)nc(-n2nc(C)cc2NC(=O)C(CC)c2ccccc2)[nH]c1=O (stereo unspecified)	12.6% (inactive)
Oc1ccc(Cl)cc1Sc1cc(Cl)ccc1O	101% (active)

Structure (SMILES)	inhibition
COc1ccc(OCc2cc(C(=O)N3CCCCCC3)no2)c(Cl)c1	42% (inactive)
FC(F)(F)c1cc(Nc2ncnc3sccc23)ccc1Br	23.6% (inactive)
CCCc1cc(=O)[nH]c(SCCOc2ccc(OCC)cc2)n1	-6.11% (inactive)
COc1ccc(-c2cn3c(C(=O)Nc4nccs4)csc3n2)cc1	10.8% (inactive)
Cc1ccc(OCc2cn(-c3ccc(Cl)cc3)nn2)cn1	24.1% (inactive)
Cc1cccc(-c2ccc(NC(=O)C3CCN(C(=O)CSc4ccncc4)CC3)cc2)c1	74.8% (active)
N#Cc1c(NC(=O)CC2(CC(=O)O)CCCC2)sc2c1CCCC2	inactive
CC(=NNC(N)=S)c1ccc(C)cc1	76.6% (active)
COc1cccc(C(=O)Nc2cc(-c3ccco3)nn2-c2nc(C)c(C)c(=O)[nH]2)c1OC	98.4% (active)
COCc1nc(NCCC2=CCCCC2)c2cnn(C)c2n1	-33.4% (inactive)
CC(C)=CCCC(C)[C@@H]1CC[C@]2(C)C3=C(CC[C@@]12C)C1(C)CC[C@H](O)C(C)(C)C1CC3 (stereo partly specified)	49.1% (inactive)
CC(C)CNC(=O)c1c(O)nc2sccn2c1=O	55.9% (active)
CCc1nnc(CNc2ccc3c(c2)OC(F)(F)O3)o1	32.3% (inactive)
C=CCOc1ccc(C2c3c(oc4ccc(C)cc4c3=O)C(=O)N2c2nccs2)cc1 (stereo unspecified)	-15.9% (inactive)
O=c1ccc(-c2cccc(Br)c2)nn1Cc1ccc(F)cc1	8.75% (inactive)
O=[N+]([O-])c1c(Sc2nnnn2-c2ccccc2)nc2sccn12	99.2% (active)
CC(CCc1ccccc1)NC(=O)c1c(O)nc2sccn2c1=O (stereo unspecified)	62.6% (active)
O=c1c2ccccc2nnn1CSc1ccc(F)cc1	72.2% (active)
O=C(NCc1ccco1)C1Cc2cc(Cl)ccc2O1 (stereo unspecified)	22% (inactive)
Cc1cc(NS(=O)(=O)c2cc(Cl)ccc2Cl)no1	43.7% (inactive)
O=C1C(Cl)=C(Nc2cccc(Br)c2)C(=O)N1Cc1ccc(Br)cc1	61% (active)
O=C(Nc1ncnc2c1CCC2)c1nc2ccccc2s1	93.3% (active)

Structure (SMILES)	inhibition
CCC(C)(C)C1CCC(NC(=O)c2cccc(-n3cnnn3)c2)CC1 (stereo unspecified)	24.6% (inactive)
Cc1cccc(-c2ccc(NC(=O)C3CCN(C(=O)c4ccncc4)CC3)cc2)c1	inactive
CN(C)C(CNC(=O)c1ccc(C(F)(F)F)cc1)c1c(F)cccc1Cl (stereo unspecified)	8.7% (inactive)
CC(C)CCNCC(O)CON=C1c2ccccc2-c2ccccc21 (stereo unspecified)	84.8% (active)
O=c1[nH]nc2nc(N3CCCCC3)nc(N3CCCCC3)n12	18.9% (inactive)
O=C(Nc1ccc(-c2ccccc2)cc1)C1CC=CCC1C(=O)N1CCc2c([nH]c3ccccc23)C1 (stereo unspecified)	91% (active)
CN=c1scc(-c2ccccc2)n1N=Cc1cccc(C(F)(F)F)c1	1.23% (inactive)
CN(CCC1CCCCO1)c1nncc(-c2ccccc2)n1 (stereo unspecified)	52.4% (active)
CCOC(=O)CNc1c(-c2ccc(C(F)(F)F)cc2)nc2ccc(Br)cn12	24.2% (inactive)
Clc1cccc(Nc2nc3nonc3n3nnnc23)c1	54.3% (active)
Cc1sc2nc(-c3cccs3)nc(N3CCNC(C(N)=O)C3)c2c1C (stereo unspecified)	26% (inactive)
Cc1oc(-c2ccccc2)nc1C(=O)NCC1CCCCC1	16.3% (inactive)
Cc1cc(NC(=O)C2c3ccccc3Oc3ccccc32)n(-c2nc3c(c(=O)[nH]2)CCC3)n1	-27.3% (inactive)
COc1ccc(OCCCCOc2ccccc2[N+](=O)[O-])cc1	76.2% (active)
Cc1c(Cl)c(=O)oc2cc(O)ccc12	-23% (inactive)
Nc1ccc(C(=O)Oc2ccccc2)c(O)c1	98.9% (active)
CCCCNC(=S)N(C)N=Cc1c(F)c(F)c(F)c(F)c1F	58% (active)
CCn1c(O)c(C=NC2CCCCCC2)c(=O)n(CC)c1=S	102% (active)
COc1ccc(OCCCCOc2ccccc2OC)cc1	97.5% (active)
CCCCc1ccc(N2C3=[N+](CCCS3)CC2(O)c2ccc(C)cc2)cc1 (stereo unspecified)	79.3% (active)
CCOC(=O)c1sc(NN=C(C#N)C#N)c(C(=O)OCC)c1C	27.2% (inactive)
O=S(=O)(Nc1ccc(OC(F)F)c(Cl)c1)c1ccc(Cl)s1	79.2% (active)

Structure (SMILES)	inhibition
Oc1ccc(C2=CCN(c3ncnc4ccccc34)CC2)cc1	15.6% (inactive)
CC1NC(=S)N(CCc2nc(C(C)(C)C)cs2)C1=O (stereo unspecified)	12.2% (inactive)
CC(=NN=C1NC(=O)CS1)c1cc2ccccc2oc1=O	91.1% (active)
CN(CC1CCCCO1)C(=O)c1cc(COc2cncc(Cl)c2)on1 (stereo unspecified)	95.4% (active)
CCCCCCCCN1C(=O)CC(=O)NC1=S	27.6% (inactive)
O=C(Nc1ccc(Oc2ccccc2)nc1)C1CCN(C(=O)C2=CCCC2)CC1	44% (inactive)
O=C(C=Cc1cccs1)NC1CCCC1	21.5% (inactive)
COc1ccc(Cc2[nH]n3c(=O)cc(C)nc3c2-c2ccccc2)cc1	37.9% (inactive)
Cc1cc(N)n(-c2cc(C(F)(F)F)ccc2Cl)n1	0.14% (inactive)
CN(C1CCCCC1)S(=O)(=O)c1ccc2ccccc2c1	38.7% (inactive)
CC(C)CSc1n[nH]c(=S)s1	100% (active)
CCCC1C=CCN1C(=O)c1cc(COc2ccc(C(C)=O)cc2)on1 (stereo unspecified)	75.2% (active)
N#Cc1c(N)sc2c1CCN(c1nccc(C(F)(F)F)n1)C2	-0.04% (inactive)
CC(=O)c1cc(CN2CCOC(CCCc3ccccc3)C2)cs1 (stereo unspecified)	28.9% (inactive)
Cc1ccc(CC(=O)C(C#N)c2nc3sc(C)c(C)c3c(=O)[nH]2)cc1 (stereo unspecified)	37.3% (inactive)
Cn1nnc2c(Nc3ccc(Oc4ccccc4)cc3)ncnc21	53.9% (active)
NC(=O)COc1ccc(C(=O)N2CCc3sccc3C2)cc1	67% (active)
Cc1ccc(NC(=O)c2ccc(S(N)(=O)=O)c(C)c2)cc1C	31.7% (inactive)
O=c1c(-c2ccc(O)cc2)coc2cc(O)cc(O)c12	50.5% (active)
O=C(CCl)Nc1ccc(Oc2ccc(Br)cc2)cc1	18.2% (inactive)
CCCCCCn1c(N2CCN(Cc3ccc(Cl)c(Cl)c3)CC2)nc2c1c(=O)[nH]c(=O)n2C	9.32% (inactive)
CC(C)(C)c1ncc(CNc2ccc(OCC(F)(F)F)nc2)s1	76.1% (active)

Structure (SMILES)	inhibition
O=C(O)CCN(CCc1ccccc1)c1nc(-c2ccc(Cl)cc2)nc2ccccc12	24.8% (inactive)
Cn1nnc2c(=O)n(Cc3ccc(C(F)(F)F)cc3)cnc21	45.7% (inactive)
Brc1ccccc1C=Nc1ccc2c(c1)OCO2	94.3% (active)
COc1ccc(C(C)NCC(O)COc2ccc(Cl)cc2Cl)cc1F (stereo unspecified)	41.6% (inactive)
COc1ccc(C(C)NC(=O)c2ccco2)cc1F (stereo unspecified)	15.9% (inactive)
Cc1ccc(CNS(=O)(=O)Cc2ccc(F)cc2)cc1F	29.8% (inactive)
OCC1(Cc2ccccc2)CCCN(Cc2ccc(-c3ccco3)cc2)C1 (stereo unspecified)	inactive
O=C(NCCc1ccc(Cl)s1)Nc1ccccn1	35.1% (inactive)
COc1ccc(C(=O)C=Cc2ccccc2Br)c(OC)c1	23.5% (inactive)
Cc1ccc(S(=O)(=O)N(C)CCOc2ccccc2C)s1	55.1% (active)
N=c1oc2c([N+](=O)[O-])cc(N3CCCCC3)cc2cc1-c1nc2ccccc2s1	5.54% (inactive)
Cc1cc2cc(NC(=O)c3ccc(CN4CC[C@H](O)C4)cc3)ccc2o1	91.8% (active)
CCCOc1ccc(C=C2SC(=S)NC2=O)cc1	86.5% (active)
CN(CCCC1CCCC1)C(=O)c1cnon1	12.9% (inactive)
CC1CCc2sc(-c3nnc(SCc4nc(-c5cccs5)no4)o3)cc2C1 (stereo unspecified)	5.99% (inactive)
O=C(NCC1(c2ccccc2)CC1)c1cc(Cl)ccc1O	94.2% (active)
Oc1ccc(-c2csc(Cc3ccccc3)n2)cc1O	30.3% (inactive)
Nc1ccc2c(c1)C(=O)NCC2	61.7% (active)
